# Screening data: PubChem, National Center for Advancing Translational Sciences (NCATS)
# HepG2 viability = qHTS for Inhibitors of TGF-b: Cytotox Counterscreen | HepG2 CAGA-GFP viability, ATP luminescence, 18 h | Potency, µM (series often up to 46.1 µM), for inactives: at the highest dose activity change, negative = cytotoxicity, usual class: cytotoxic | hit rate 0.76% among 410,000 | AID 588856, 2011; also: potency is read from the fitted curve at half-maximal effect
#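 HepG2 CAGA-GFP cells (1000/well, DMEM with 1% FBS) received compound, then TGF-beta at 500 pg/mL final, and were incubated 18 hours at 37 degrees C. Viability was read by CellTiter-Glo luminescence. Media-only wells were set as complete cell-killing and DMSO as no toxicity.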
# DRD3 agonist = qHTS of D3 Dopamine Receptor Agonist: qHTS; AID 652048, 2013; hit rate 0.58% among 410,000; D3R DiscoveRx beta-arrestin cells, luminescence, 90 min; max activation, %; D(3) dopamine receptor (Homo sapiens), P35462; in the data active = max activation above about 30%; also: 0% is about no effect
# Target sequence (P35462 whole entry, looked up): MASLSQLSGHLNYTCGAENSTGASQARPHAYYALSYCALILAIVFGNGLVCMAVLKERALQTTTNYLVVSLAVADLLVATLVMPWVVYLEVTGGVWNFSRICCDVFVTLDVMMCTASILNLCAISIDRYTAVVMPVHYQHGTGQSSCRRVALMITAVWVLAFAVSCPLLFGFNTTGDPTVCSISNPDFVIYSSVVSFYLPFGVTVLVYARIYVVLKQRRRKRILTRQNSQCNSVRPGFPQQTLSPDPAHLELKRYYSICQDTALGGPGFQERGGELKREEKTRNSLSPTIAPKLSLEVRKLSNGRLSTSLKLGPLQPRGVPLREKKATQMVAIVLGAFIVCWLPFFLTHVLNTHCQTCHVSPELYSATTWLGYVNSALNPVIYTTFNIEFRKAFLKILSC
#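 Agonist mode: compounds and dopamine controls were applied to plated cells for 90 min at 37 degrees C after an overnight attachment at 1500 cells/well. Luminescent read-out followed 30 - 60 minutes at room temperature with DiscoveRx detection reagent.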
# TGFb SMAD3 inh = qHTS for Inhibitors of TGF-b; HepG2 CAGA-GFP TGF-b/SMAD3 reporter, GFP fluorescence, 18 h; TGF-beta stimulated, 500 pg/mL final; Potency, µM (doses to about 46.1 µM), for inactives: at the top dose activity, negative = inhibition, actives largely listed as inhibitors; hit rate 1.2% among 410,000; AID 588855, 2011; also: potency is read from the fitted curve at half-maximal effect; % is scaled to controls: 0 for no effect and ±100 for the full control effect; nearly all actives have a fitted effect of over 65% in size
#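 HEPG2 CAGA-GFP cells (1000/well, DMEM with 1% FBS) were pre-incubated 2 h at 37 degrees C, given compound by pin tool, then stimulated with TGF-beta at 500 pg/mL final for 18 h before per-cell GFP fluorescence imaging.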
# D3 antag = qHTS of D3 Dopamine Receptor Antagonist: qHTS; D(3) dopamine receptor (Homo sapiens), P35462; D3R cells, DiscoveRx beta-arrestin luminescence, antagonist mode; stronger effect = lower value; max response, negative = inhibition, %; hit rate 2.5% among 360,000; AID 652054, 2013; in the data active = max response below about -50%; inconclusive = no clear call, values can overlap the other calls; also: % is scaled to controls: 0 for no effect and ±100 for the full control effect
#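 Cells expressing the human receptor were seeded at 1500 cells/well, incubated overnight at 37 degrees C in 5% CO2, then exposed to library compounds with dopamine controls for 90 minutes at 37 degrees C before luminescent detection.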
# ATXN2 expr inh = Primary qHTS for Inhibitors of ATXN expression. hit rate 0.72% among 360,000. HEK-293 ATXN2-luciferase reporter, luminescence, 24 h. Potency, µM (highest dose often 57 µM), for inactives: at the highest dose activity change, negative = inhibition, usual class: inhibitors; also: potency is read from the fitted curve at half-maximal effect; % is scaled to controls: 0 for no effect and ±100 for the full control effect; nearly all actives have a fitted effect of over 55% in size
#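 ATXN2-luciferase reporter cells (luciferase flanked by upstream and downstream ATXN2 gene portions) were treated 24 h at 37 °C with compounds at up to 57 uM. SteadyGlo luminescence gave expression; GF-AFC fluorescence gave viability.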
# ATXN viability = Viability Counterscreen for Primary qHTS for Inhibitors of ATXN expression; Potency, µM (titrated, usually from 56.7 µM), usual class: cytotoxic; S2 cells (HEK-293 line with an ATXN2-luciferase reporter) viability, CellTiter-Fluor protease fluorescence, 24 h; AID 651635, 2014; hit rate 0.49% among 400,000; also: potency is read from the fitted curve at half-maximal effect; nearly all actives have a fitted effect of over 40% in size
# The depositor's hits bear a star; i = inactive; u = inconclusive; x = no result given; ! = a repeat was not active. Most compounds without a hit are left out; they make up all but 4.8% or so of the library. Unless noted, calls follow the shape of the dose curve; as a rule, active = well fitted curve in the direction sought with a large enough effect; inconclusive = small, poorly fitted or top-dose-only effect, or another doubt; inactive = no such curve, though single readings can be large; an effect the other way counts as inactive or inconclusive.
SMILES,HepG2 viability,DRD3 agonist,TGFb SMAD3 inh,D3 antag,ATXN2 expr inh,ATXN viability
O=C(Nc1ccc(N2CCN(C(=O)c3ccco3)CC2)c(Cl)c1)c1cccnc1,3%,2,-1%,40,-12%,i
O=C(NC(c1ccc2ccccc2n1)c1cccs1)C1CCN(Cc2cccc(C(F)(F)F)c2)CC1 (configuration not stated),-33%,-24,u,u,0%,u
CC1CCCN(CC(=O)Nc2cccc([N+](=O)[O-])c2)C1 (configuration not stated),-21%,-29,4%,0,2%,i
Cn1c(=S)n(/N=C/c2ccc3c(c2)OCO3)c2ccccc21,-12%,-3,19%,-6,5%,i
O=C(N/N=C/c1ccc([N+](=O)[O-])o1)C1CCCC1,-72%,14,u,0,-32%,i
Cc1ccc(OCC(=O)Nc2ccc(N3CCN(C(=O)c4ccco4)CC3)cc2)cc1C,-7%,11,-21%,6,-9%,i
O=c1[nH]c(=O)n(Cc2ccccc2)c2nc(-c3ccc(Oc4ccc(F)cc4)c([N+](=O)[O-])c3)n(CCO)c12,-54%,-5,13µM*,-5,u,u
Cc1ccc(NC(=O)CNCC(c2ccccc2)N(C)C)cc1F (configuration not stated),-23%,-12,2%,-28,-7%,i
O=C(CN1C(=O)c2ccccc2S1(=O)=O)c1ccc(OC(F)F)cc1,6%,-5,11%,u,2µM*,i
COc1cc(C)c(NC(C)C(=O)c2c(C)[nH]c3ccccc23)cc1OC (configuration not stated),5%,x,26%,x,x,x
O=C1NC(CCc2ccccc2)C(=O)N1Cc1ccc(Br)cc1 (configuration not stated),0%,0,29%,-71*,-27%,i
CCOc1ccccc1NC(=O)NCCN1CCCCC1,26%,-10,24%,u,-5%,i
COc1ccc(-c2noc(CCC(=O)N3CCN(c4cccc(C(F)(F)F)c4)CC3)n2)cc1,2%,11,u,42,-25%,i
COc1ccc2[nH]c3c(c2c1)CCN1C(=O)C(CC(=O)NCCCn2ccnc2)C[C@H](C(=O)N(C(C)C)C(C)C)[C@@]31C (some centres not stated),-3%,51*,-20%,5,13%,i
CCCC(=O)n1nc(-c2cccnc2)nc1NCc1ccc(OC)cc1,18%,57*!,-14%,2,-27%,i
O=[N+]([O-])c1ccc(C2=NN(CCO)C(=Nc3ccc(OC(F)(F)F)cc3)SC2)cc1,-67%,10,u,-56*,-20%,i
CN(C)CCCN(C(=O)c1ccc2ccccc2c1)c1nc2cc3c(cc2s1)OCO3,-39%,-12,-29%,-23,25µM*,32µM*
Cc1cccc(/C=N/NC(=O)c2c(-c3ccccc3)noc2C)c1O,-2%,2,u,7,3.5µM*,i
CC(=O)Nc1ccc2sn(-c3ccccc3)c(=O)c2c1,-57%,-13,u,-9,-27%,u
COc1ccccc1/C=C/C1(C(=O)NC2CCCC2)CC(=O)N1c1ccc(F)cc1 (configuration not stated),-27%,-8,u,-5,18µM*,x
Cc1ccc(C)c(N2CCN(C(=O)C(C)n3c(C)c4cnn(-c5ccccc5)c(=O)c4c3C)CC2)c1 (configuration not stated),-15%,-12,u,x,-8%,i
O=c1c(-c2cccc3ccccc23)[n+]([O-])c2ccccc2n1O,1%,-2,-9%,-53*,5%,u
CC(CCc1ccccc1)NC(=O)CSc1n[nH]c(-c2ccc(F)cc2)n1 (configuration not stated),-20%,-10,11µM*,x,x,x
c1cncc(-c2nc(N3CCCCCC3)c3ccccc3n2)c1,-21%,0,-12%,-1,-22%,i
Cc1csc(CN(C)C(=O)c2sc3ncnc(NCC4CCCO4)c3c2C)n1 (configuration not stated),x,x,x,x,x,i
SMILES,HepG2 viability,DRD3 agonist,TGFb SMAD3 inh,D3 antag,ATXN2 expr inh,ATXN viability
COc1ccc(NC(=O)CCN2CCN(c3ccc(F)cc3)CC2)cc1,-1%,8,4%,-98*,x,i
CN(CCCc1cnc[nH]1)C(=S)NCCCN(Cc1ccc(Cl)cc1)c1ccc(Br)cn1,-91%,x,7.1µM*,x,x,x
CC(C)c1cc(C(N)=O)c(NC(=O)C2CCC2)s1,-5%,37*,-11%,-9,14%,i
CC1CCCN(CC(O)COc2ccc(Cl)cc2)C1 (configuration not stated),1%,-34,7%,-58*,6%,i
CN(C)c1ccc(CNC(=O)CN2C(=O)CCn3nc(-c4cn(C)c5ccccc45)cc32)cc1,-16%,-8,-15%,x,-8%,i
CSc1cccc(NC(=O)Cn2c3ncccc3c(=O)n2-c2ccc(C)cc2)c1,-23%,8,-4%,x,-14%,i
Cc1ccc(C(=O)C2CCN(CC(=O)NCc3ccc(F)cc3)CC2)cc1,-21%,-29,-17%,-93*,-20%,i
CCCCNc1c(-c2ccc(SC(C)CC)c(OC)c2)nc2ccc(C)cn12 (configuration not stated),20µM*,55*,u,66,u,u
CCOC(=O)C1=C(CN2CCC(C)CC2)NC(=O)NC1c1ccc(F)cc1 (configuration not stated),-24%,2,-12%,x,0%,i
OC(COc1ccc2c(c1)CCC2)CN1CCN(c2ccccc2F)CC1 (configuration not stated),-39%,32*,u,u,-13%,i
Nc1ccc(N=Nc2ccccc2)c2cccnc12,-12%,-10,-15%,-26,54%,u
C=CCSc1cc(C)nc2c(-c3ccc(Cl)cc3)c(C)nn12,-25%,38*,-5%,20,-11%,u
CC(C)(C)c1ccc(OCCn2c(CCNC(=O)C3CCCCC3)nc3ccccc32)cc1,-78%,x,20µM*,x,x,x
Cc1ccc(S(=O)(=O)N(CC(O)Cn2c3ccccc3c3ccccc32)c2cccc(C(N)=O)c2)cc1 (configuration not stated),11µM*,-8,10µM*,x,u,u
